CHO-K1 Ca ag – nonselective activator or artifact in parental CHO-K1 cells; activation, % at 3 µM; Fluo-8 calcium fluorescence; scaled to maximal ATP response, vehicle zero; actives 0.48% (n = 360,000); AID 602248; in the data active means activation above about 15%;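 further: untransfected CHO-K1 host cells lacking M1 receptor as counterscreen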
CHO-K1 Ca PAM – counter-screen for M1 PAMs: effect in parental CHO-K1 cells; actives 0.02% (n = 360,000); ATP EC20, Fluo-8 calcium fluorescence; 0% at ATP EC20, 100% at ATP max; AID 602247; activation, % at 3 µM;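 active means activation above the run cutoff, the mean activation of all test compounds plus 3 SD, cut at about 40% in these data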;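 further: peak over basal fluorescence ratio in a 140 s read after ATP addition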
CHRM1 agonist – agonists of human M1 muscarinic receptor; activation, % at 3 µM; P11229; actives 0.33% (n = 360,000); CHO-K1 hM1, Fluo-8 calcium fluorescence, agonist mode; 0% DMSO, 100% acetylcholine EC100;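 active means activation above the run's mean compound activation plus 3 SD, cut at about 16% in these data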;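 further: peak over basal fluorescence ratio within a 140 s kinetic read after compound addition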
Target sequence (P11229 whole entry, looked up): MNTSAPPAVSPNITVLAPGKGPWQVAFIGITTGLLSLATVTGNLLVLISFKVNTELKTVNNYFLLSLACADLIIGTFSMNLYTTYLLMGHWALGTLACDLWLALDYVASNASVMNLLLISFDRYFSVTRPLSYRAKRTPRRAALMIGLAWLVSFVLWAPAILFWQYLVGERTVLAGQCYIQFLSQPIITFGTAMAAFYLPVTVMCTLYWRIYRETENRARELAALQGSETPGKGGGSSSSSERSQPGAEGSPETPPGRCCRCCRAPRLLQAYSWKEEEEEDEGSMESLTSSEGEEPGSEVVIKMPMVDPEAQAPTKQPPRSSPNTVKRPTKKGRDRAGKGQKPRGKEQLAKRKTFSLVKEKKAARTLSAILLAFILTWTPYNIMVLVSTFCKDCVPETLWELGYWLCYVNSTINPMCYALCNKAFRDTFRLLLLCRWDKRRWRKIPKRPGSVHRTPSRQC
CHO-K1 Ca antag – M1 antagonist counterscreen hit in parental CHO-K1 cells; ATP-induced calcium, Fluo-8 fluorescence; inhibition, % at 3 µM; actives 0.6% (n = 360,000);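 active means inhibition above a per-plate cutoff, the plate's mean sample inhibition plus 3 SD, cut at about 24% in these data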
M1 antag – antagonists of human M1 muscarinic receptor; AID 588852; P11229; inhibition, % at 3 µM; CHO-K1 hM1, Fluo-8 calcium fluorescence, ACh EC80 antagonist; actives 1.3% (n = 360,000);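 active means percent inhibition above its own plate's cutoff, namely the mean of that plate's compound wells plus 3 SD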;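 further: peak over basal fluorescence ratio during 140 s after agonist addition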
M1 PAM – potentiates human M1 receptor response to acetylcholine | CHO-K1 hM1, Fluo-8 calcium fluorescence, ACh EC20; 0% = ACh EC20, 100% = maximal ACh | activation, % at 3 µM | actives 0.088% (n = 360,000) | AID 588819; in the data active means activation above about 19%, passing the limit was not always enough
Numbers stand for hits; - = inactive. The list is not random: actives were taken first. Their share in the collection is about 2.3%.

SMILES | CHO-K1 Ca ag | CHO-K1 Ca PAM | CHRM1 agonist | CHO-K1 Ca antag | M1 antag | M1 PAM
COc1ccccc1NC(=O)C1C2C=CC(C2)C1C(=O)NCc1cccnc1 (centres undefined) | - | - | - | 25.6 | - | -
O=C(CN1CSCC1=O)N1CCN(S(=O)(=O)c2ccc(Cl)cc2)CC1 | - | - | - | - | - | -
Cc1ccc(CS(=O)Cc2ccc(C(=O)NCc3ccccc3Cl)o2)cc1 (centres undefined) | - | - | - | - | 39 | -
COc1ccccc1CNC(=O)CCC(=O)N1Cc2cccc(OC)c2Oc2ncccc21 | - | - | - | - | - | -
COc1ccccc1N1CCN(CC(=O)NCC2CCCO2)CC1 (centres undefined) | - | - | - | 27 | - | -
CCOC(=O)C1=CCN(S(=O)(=O)c2ccc(C)cc2)C1c1ccc(Cl)cc1 (centres undefined) | - | - | - | - | - | -
COc1ccc(Cl)cc1-c1nc(-c2ccc(NC(=O)c3ccncc3)cc2)no1 | - | - | - | - | - | -
COc1ccc(-c2nnc(SCC(=O)Nc3ccccc3)n2C)cc1 | - | - | - | - | 13 | -
O=S(=O)(CCN1CCN(C(c2ccccc2)c2ccccc2)CC1)C(F)(F)F | - | - | - | - | 77 | -
COc1ccc(-n2nc(C(=O)NCc3ccco3)c3ccccc3c2=O)cc1 | - | - | - | - | - | -
CCN(CCCNC(=O)C1CCN(S(=O)(=O)c2cccc3nonc23)CC1)Cc1ccccc1 | - | - | - | - | 47 | -
COCCNC(=O)C1(C)CCCN(C(=O)c2ccco2)C1 (centres undefined) | - | - | - | - | - | -
CC1CCN(C(=O)CN2C(=O)c3ccccc3S2(=O)=O)CC1 | - | - | - | - | - | -
O=C(NC1CC2CCCC(C1)N2C(=O)Nc1ccc(F)cc1)c1ccccc1 (centres undefined) | - | - | - | - | - | -
CC(C)(C)OC(=O)N1CCC(c2cc(=O)n3[nH]cc(C(=O)Nc4ccc(F)c(Cl)c4)c3n2)CC1 | - | - | - | - | - | -
O=C(CN(C1CCCCC1)S(=O)(=O)c1ccccc1)N1CCCC1 | - | - | - | - | - | -
CSc1ccccc1-c1ccc2nccn2c1 | - | - | - | - | 34.9 | -
COc1cccc(CN2CCC(C(=O)NC(C)c3cccc4ccccc34)CC2)c1 (centres undefined) | - | - | - | - | - | -
CSc1nc(N)nc(SCC(=O)Nc2ccc(Cl)cc2)c1C#N | - | - | - | - | - | -
NS(=O)(=O)c1cccc(NC(=O)COC(=O)C2(c3cccc(F)c3)CCCC2)c1 | - | - | - | - | - | -
Brc1ccc(CNc2ccc3ncccc3c2)cc1 | - | - | - | - | 36 | -
CCC(=O)NC1CCN(C(=S)NC)CC1 | - | - | - | - | - | -
CC(CCc1ccccc1)NC(=O)CNc1cccc([N+](=O)[O-])c1 (centres undefined) | 15 | - | - | - | - | -
Cc1ccc(NC(=O)COC(=O)CN2C(=O)NC(C)(C)C2=O)cc1S(=O)(=O)N1CCOCC1 | 19 | - | - | - | - | -
COc1ccc(C(=O)C2CCN(C(=S)NCCc3ccc(OC)c(OC)c3)CC2)cc1 | 18.2 | - | - | - | - | -
SMILES | CHO-K1 Ca ag | CHO-K1 Ca PAM | CHRM1 agonist | CHO-K1 Ca antag | M1 antag | M1 PAM
N#Cc1ccc(OCC(=O)OCC(=O)Nc2sccc2C(N)=O)cc1 | 16 | - | - | - | - | -
CCn1c(SCC(=O)N/N=C/c2ccc(C)o2)nnc1-c1ccccc1 | - | - | - | 28.3 | - | -
O=[N+]([O-])c1ccc(NC2CCN(Cc3ccccc3)CC2)c([N+](=O)[O-])c1 | - | - | - | - | - | -
COc1cccc(-c2ccc3nccn3c2)c1 | - | - | - | 28.4 | - | -
CCCC1OC(c2cc3c(cc2Cl)OCO3)OCC1CC (centres undefined) | - | - | - | - | - | -
COc1ccc(-n2c(CNC(=O)COc3ccc(Cl)cc3Cl)n[nH]c2=S)cc1 | - | - | - | - | - | -
CCOc1ccccc1NC(=O)c1cnc(NS(=O)(=O)c2ccccc2)nc1 | - | - | - | - | - | -
O=C(O)c1ccc(-c2ccc(/C=N/Nc3ccc([N+](=O)[O-])cc3)o2)cc1 | - | - | 18 | - | - | -
CCOC(=O)N1CCN(C(=O)c2ccc3c(c2)N=C(C)c2cc(Cl)ccc2S3)CC1 | - | - | - | - | - | -
COc1ccc(CN2C(=O)C(CC(C)C)Nc3ncnc(N4CCN(c5ccccn5)CC4)c32)cc1 (centres undefined) | - | - | - | - | - | -
O=c1[nH]c2ccc(N/C(=N/S(=O)(=O)c3ccccc3)c3ccccc3)cc2[nH]1 | - | - | - | 27 | - | -
CC(C)(C)c1ccc(-n2nc(C#N)c(Cl)cc2=O)cc1 | - | - | - | 30.2 | 44.6 | -
CC(C)[C@H](NC(=O)c1ccccc1)C(=O)OCC(=O)Nc1sccc1C(N)=O | - | - | - | - | - | -
COc1ccc(/C=N/NC(=O)CNc2n[nH]c(=O)[nH]c2=O)cc1OC | - | - | - | 27 | - | -
Cc1sc2ccccc2[n+]1CC(=O)c1ccccc1 | - | - | - | - | - | -
Cc1ccccc1C(=O)NNc1ccc(-c2csnn2)cc1 | - | - | - | - | - | -
CCN(CC)CCOC(=O)c1ccc(NC(=O)c2ccc(Cl)c(S(=O)(=O)N3CCCCCC3)c2)cc1 | - | - | - | - | 98 | -
Cc1ccc(N2C(=O)CC(NNc3nc4ccccc4s3)C2=O)cc1 (centres undefined) | 17 | - | - | - | - | -
Cc1c(NC(=O)C(C)OC(=O)C23CC4CC(CC(Br)(C4)C2)C3)c(=O)n(-c2ccccc2)n1C (centres undefined) | - | - | - | - | - | -
CCOC(=O)CSc1nc2ccc(NC(=O)CSc3nnnn3Cc3ccccc3)cc2s1 | - | - | - | - | - | -
CNS(=O)(=O)c1cccc(C(=O)NNC(=O)c2ccc(COc3ccccc3)cc2)c1 | - | - | - | - | - | -
Cc1cc(OCC(=O)Nc2ccc(N3CCCC3)cc2)cc(C)c1Cl | - | - | - | - | 58 | -
Cc1cc(S(=O)(=O)Nc2ccc(C(=O)NCC(c3ccccc3)N(C)C)cc2)ccc1F (centres undefined) | - | - | - | - | - | -
Cc1cc(F)ccc1-c1cc(C(=O)NCc2ccc(C(F)(F)F)cc2)[nH]n1 | 16 | - | 32 | - | - | -
Cc1cc(Cl)c(S(=O)(=O)N2CCN(c3ccccn3)CC2)cc1OCC(=O)NC1CCCCC1 | - | - | - | - | 26 | -

Assay outcomes (PubChem BioAssay)
